Hits are enriched below; roughly 19% of the tested compounds scored in any of these assays.
KB-V1 cytotox – qHTS assay for MDR1-selective chemotherapeutics: Primary screen using the drug-selected MDR subline cells KB-V1; KB-V1 MDR cells viability, CellTiter-Glo, 72 h; Potency, µM (series often up to 46.1 µM), hits mostly cytotoxic; 3.4% of 400,000 active; also: nearly all actives have a fitted effect of over 60% in size
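Cytotoxicity toward P-gp-expressing KB-V1 cells was determined as loss of CellTiter-Glo luminescence after 72 h at 37 degrees C. Compounds were tested in quantitative HTS format across a concentration range, with curves fitted to normalized data.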
DT40 TDP1 CPT – qHTS for Inhibitors of human tyrosyl-DNA phosphodiesterase 1 (TDP1): qHTS in cells in presence of CPT. chicken DT40 Tdp1-/-;hTDP1 cells + 20 nM CPT, ATP luminescence, 48 h. Potency, µM (titrated, usually from 46.2 µM), for the others: at the highest dose activity change, negative = growth inhibition, usual class: inhibitors. 12% of 420,000 active; also: nearly all actives have a fitted effect of over 55% in size
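Chicken DT40 Tdp1-/- cells complemented with human TDP1, 400 cells/well, exposed to compounds plus 20 nM camptothecin for at least 48 h at 37 C; viability read as ATP content by CellTiter-Glo luminescence.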
HT1080 IDH1KD tx – qHTS for induction of synthetic lethality in tumor cells producing 2HG: qHTS for the HT-1080-IDH1KD cell line; 2% of 360,000 active; Potency, µM (highest dose often 46.1 µM), inactives show at the highest dose activity, negative = toxicity, hits mostly cytotoxic; AID 686971, 2013; HT-1080 IDH1 knockdown viability, ATP luminescence, 48 h;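 also: 0% = DMSO wells and -100% = cell-free medium wells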
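% activity derives from luminescence (CellTiter-Glo), normalised to DMSO and no-cell wells. HT-1080-IDH1KD cells, 750/well, had 48 h compound exposure at 37 °C.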
HT1080-NT tox – qHTS for induction of synthetic lethality in tumor cells producing 2HG: qHTS for the HT-1080-NT fibrosarcoma cell line. Potency, µM (top dose mostly 46.1 µM), for inactives: at the top dose activity, negative = less viability, usual class: cytotoxic. 1.6% of 360,000 active. HT-1080-NT fibrosarcoma viability, CellTiter-Glo ATP luminescence, 48 h;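 also: NT is the 2HG producing partner of a matched IDH1 knockdown line; 0% = DMSO-treated cells and -100% = media-only wells without cells; nearly all actives have a fitted effect of over 55% in size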
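750 cells/well, RPMI + 5% FBS; 2 h settle, compound pin-transfer, 48 h at 37 degrees C. CellTiter-Glo 10 min RT, luminescence. Normalized to DMSO and media-only wells.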
KB-3-1 tox – qHTS assay for MDR1-selective chemotherapeutics: Primary screen using the parental adenocarcinoma cell KB-3-1 | 1.4% of 400,000 active | Potency, µM (doses to about 46.1 µM), most hits filed as cytotoxic | KB-3-1 viability, CellTiter-Glo ATP luminescence, 72 h | AID 1347075, 2019; also: nearly all actives have a fitted effect of over 60% in size
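Here the drug-naive KB-3-1 line serves as comparator for MDR sub-line selectivity; cells received compound titrations, 72 h at 37 °C, then CellTiter-Glo readout.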
DT40 TDP1 no CPT – qHTS for Inhibitors of human tyrosyl-DNA phosphodiesterase 1 (TDP1): qHTS in cells in absence of CPT; DT40 Tdp1-/- hTDP1 cells, no CPT, ATP luminescence, 48 h; Potency, µM (highest dose often 46.2 µM), for inactives: at the top dose activity change, negative = growth inhibition, most hits filed as inhibitors; 15% of 420,000 active; also: nearly all actives have a fitted effect of over 55% in size
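No-CPT arm: Tdp1-/-;hTDP1 DT40 cells (400/well) plus compounds, incubated ≥48 hr at 37 °C. Readout CellTiter-Glo luminescence.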
An asterisk follows results filed as active; [ ] = another dose, or the depositor's remark. Calls follow the shape of the dose curve; as a rule, active = well fitted curve in the direction sought with a large enough effect; inconclusive = small, poorly fitted or top-dose-only effect, or another doubt; inactive = no such curve, though single readings can be large; an effect the other way counts as inactive or inconclusive. Unless noted, % is scaled to controls: 0 for no effect and ±100 for the full control effect; potency is read from the fitted curve at half-maximal effect.

Screening CC(=O)c1cccc(NC(=O)c2cc3sc(Cl)cc3n2C)c1 returned KB-V1 cytotox inactive, DT40 TDP1 CPT -27%, KB-3-1 tox inactive and DT40 TDP1 no CPT inconclusive.
`C=CCn1c(C)c(/C=C/c2cc[n+](C)cc2)c2ccccc21` gave KB-V1 cytotox inactive, DT40 TDP1 CPT 3.7µM*, HT1080 IDH1KD tx inconclusive, HT1080-NT tox -7%, KB-3-1 tox 2.3µM* and DT40 TDP1 no CPT 1.5µM*.
CCCCC(O)(c1ccc(F)cc1)C(CN1CCOCC1)c1ccc(Cl)cc1 (stereo unspecified) was read as KB-V1 cytotox 8.2µM*, DT40 TDP1 CPT inconclusive, HT1080 IDH1KD tx inconclusive, HT1080-NT tox inconclusive, KB-3-1 tox inconclusive and DT40 TDP1 no CPT inconclusive.
`CN(CC(=O)Nc1ccccc1Br)C(=O)CCSc1ccc(F)cc1` gave KB-V1 cytotox inconclusive, DT40 TDP1 CPT inconclusive, HT1080 IDH1KD tx 0%, HT1080-NT tox -4%, KB-3-1 tox inactive and DT40 TDP1 no CPT 13µM*.
`CC1CCCCN1C(=O)c1cc(-c2ccc(Cl)c(Cl)c2)on1` (stereo unspecified) gave KB-V1 cytotox 18µM*, DT40 TDP1 CPT -4%, HT1080 IDH1KD tx 18%, HT1080-NT tox 22%, KB-3-1 tox inactive and DT40 TDP1 no CPT inconclusive.
For CCCn1c2ccccc2c2cnn(CC(=O)NC3CCC(C)CC3)c(=O)c21 (stereo unspecified) the results were KB-V1 cytotox inactive, DT40 TDP1 CPT -3%, HT1080 IDH1KD tx 3%, HT1080-NT tox 10%, KB-3-1 tox inactive and DT40 TDP1 no CPT 4%.
COc1cccc(-n2nc(C(=O)N3CC(C)CC(C)C3)c3ccccc3c2=O)c1 (stereo unspecified) was read as KB-V1 cytotox inconclusive, DT40 TDP1 CPT -22%, HT1080 IDH1KD tx 6%, HT1080-NT tox -29%, KB-3-1 tox inactive and DT40 TDP1 no CPT -12%.
Screening CCOC(=O)c1c(NC(=O)C[n+]2ccc(Cc3ccccc3)cc2)sc(C)c1C returned KB-V1 cytotox inconclusive, DT40 TDP1 CPT 12µM*, HT1080 IDH1KD tx inconclusive, HT1080-NT tox inconclusive, KB-3-1 tox inconclusive and DT40 TDP1 no CPT 6.5µM*.
CN(C)C(CNC(=O)CSc1nc2sc3c(c2c(=O)n1C)CCCC3)c1ccccc1 (stereo unspecified) was read as KB-V1 cytotox inactive, DT40 TDP1 CPT 23µM*, HT1080 IDH1KD tx -20%, HT1080-NT tox -9%, KB-3-1 tox inactive and DT40 TDP1 no CPT 21µM*.
Screening COc1ccc(-c2nnc(N3CCCCC3)c3ccccc23)cc1 returned KB-V1 cytotox 12µM*, DT40 TDP1 CPT 23µM*, HT1080 IDH1KD tx -7%, HT1080-NT tox -1%, KB-3-1 tox inconclusive and DT40 TDP1 no CPT 18µM*.
For Cc1c(C(=O)NCCSCc2cccc(C(F)(F)F)c2)cnn1-c1ccc(F)cc1 the results were KB-V1 cytotox inconclusive, DT40 TDP1 CPT -27%, HT1080 IDH1KD tx 4%, HT1080-NT tox -1%, KB-3-1 tox inactive and DT40 TDP1 no CPT inconclusive.
Cc1onc(-c2ccccc2Cl)c1C(=O)Nc1sc2c(c1C#N)CCC2 was read as KB-V1 cytotox inconclusive, DT40 TDP1 CPT -28%, HT1080 IDH1KD tx -21%, HT1080-NT tox -16%, KB-3-1 tox inactive and DT40 TDP1 no CPT -22%.
Cc1cc(C(=O)Nn2cnc3ccccc3c2=O)ccc1[N+](=O)[O-] was read as KB-V1 cytotox inactive, DT40 TDP1 CPT 3%, HT1080 IDH1KD tx -3%, HT1080-NT tox 13%, KB-3-1 tox inactive and DT40 TDP1 no CPT -18%.
c1ccc2c(c1)c1ccccc1n1c(-c3ccc4c(c3)OCO4)nnc21 was read as KB-V1 cytotox 21µM*, DT40 TDP1 CPT inconclusive, HT1080 IDH1KD tx 0%, HT1080-NT tox 0%, KB-3-1 tox inconclusive and DT40 TDP1 no CPT 21µM*.
For COc1cc(Br)cc(/C=N/NC(=O)Cc2ccc(C(F)(F)F)cc2[N+](=O)[O-])c1O the results were KB-V1 cytotox inactive, DT40 TDP1 CPT 1.8µM*, HT1080 IDH1KD tx 16µM*, HT1080-NT tox inconclusive, KB-3-1 tox inconclusive and DT40 TDP1 no CPT 2.6µM*.
`CCC(Oc1ccccc1)C(=O)N(Cc1ccccc1)c1ccccn1` (stereo unspecified) gave KB-V1 cytotox 16µM*, DT40 TDP1 CPT inconclusive, HT1080 IDH1KD tx -6%, HT1080-NT tox 0%, KB-3-1 tox inconclusive and DT40 TDP1 no CPT 16µM*.
`N#C/C(=C\C=C\c1ccccc1)c1nc(-c2ccc(Cl)cc2)cs1` gave KB-V1 cytotox inactive, DT40 TDP1 CPT -19%, HT1080 IDH1KD tx 3%, HT1080-NT tox 8%, KB-3-1 tox inactive and DT40 TDP1 no CPT inconclusive.
Cc1cccc2sc(N(CCN(C)C)C(=O)c3ccc4ccccc4c3)nc12 was read as KB-V1 cytotox inactive, DT40 TDP1 CPT inconclusive, HT1080 IDH1KD tx -1%, HT1080-NT tox 2%, KB-3-1 tox inactive and DT40 TDP1 no CPT inconclusive.
CC(C)c1ccc(NC(=O)CN2CCN(C(=O)C3CCCO3)CC2)cc1 (stereo unspecified) was read as KB-V1 cytotox inactive, DT40 TDP1 CPT -9%, HT1080 IDH1KD tx -2%, HT1080-NT tox -3%, KB-3-1 tox inactive and DT40 TDP1 no CPT 6%.
`N#CCSc1nnc(COc2cccc3ccccc23)n1-c1cccc(Cl)c1` gave KB-V1 cytotox inconclusive, DT40 TDP1 CPT inconclusive, HT1080 IDH1KD tx inconclusive, HT1080-NT tox inconclusive, KB-3-1 tox inactive and DT40 TDP1 no CPT 21µM*.
For Cc1ccsc1C=Nc1ccc(O)cc1 the results were KB-V1 cytotox inactive, DT40 TDP1 CPT inconclusive, HT1080 IDH1KD tx 23µM*, HT1080-NT tox -8%, KB-3-1 tox inactive and DT40 TDP1 no CPT inconclusive.
`O=C(O)c1ccccc1CSc1ncccc1C(=O)O` gave KB-V1 cytotox inactive, DT40 TDP1 CPT 3%, HT1080 IDH1KD tx -6%, HT1080-NT tox 0%, KB-3-1 tox inactive and DT40 TDP1 no CPT -4%.
`COc1cc(Cl)ccc1OCc1cc(C(=O)NC(C)Cc2cccnc2)no1` (stereo unspecified) gave DT40 TDP1 CPT inconclusive, HT1080 IDH1KD tx 0%, HT1080-NT tox -10% and DT40 TDP1 no CPT inconclusive.
For O=C(OCC12CC3CC(CC(C3)C1)C2)c1ccc(NCc2cc(O)ccc2O)cc1 the results were KB-V1 cytotox inactive, DT40 TDP1 CPT 1.5µM*, HT1080 IDH1KD tx 21µM*, HT1080-NT tox inconclusive, KB-3-1 tox inconclusive and DT40 TDP1 no CPT 0.73µM*.
For Cc1ccc(-c2cc(C(=O)NCc3ccccn3)c3ccccc3n2)cc1 the results were KB-V1 cytotox inactive, DT40 TDP1 CPT inconclusive, HT1080 IDH1KD tx -21%, HT1080-NT tox -12%, KB-3-1 tox inactive and DT40 TDP1 no CPT 16µM*.
`Cc1cc(C)c2c(CC(=O)N(Cc3ccccc3)C3CCS(=O)(=O)C3)coc2c1` (stereo unspecified) gave KB-V1 cytotox inconclusive, DT40 TDP1 CPT inconclusive, KB-3-1 tox inactive and DT40 TDP1 no CPT inconclusive.

Assay outcomes from PubChem BioAssay.
